D3 antag: qHTS of D3 Dopamine Receptor Antagonist: qHTS | D3R cells, DiscoveRx beta-arrestin luminescence, antagonist mode; active compounds read low | 360,000 compounds, 2.5% hits | AID 652054, 2013 | D(3) dopamine receptor (Homo sapiens), P35462 | max response, negative = inhibition, %; in the data active = max response below about -50%; inconclusive = no clear call, values can overlap the other calls; note: % is set by controls: 0 for no effect and ±100 for the full control effect
Target sequence (P35462 whole entry, looked up): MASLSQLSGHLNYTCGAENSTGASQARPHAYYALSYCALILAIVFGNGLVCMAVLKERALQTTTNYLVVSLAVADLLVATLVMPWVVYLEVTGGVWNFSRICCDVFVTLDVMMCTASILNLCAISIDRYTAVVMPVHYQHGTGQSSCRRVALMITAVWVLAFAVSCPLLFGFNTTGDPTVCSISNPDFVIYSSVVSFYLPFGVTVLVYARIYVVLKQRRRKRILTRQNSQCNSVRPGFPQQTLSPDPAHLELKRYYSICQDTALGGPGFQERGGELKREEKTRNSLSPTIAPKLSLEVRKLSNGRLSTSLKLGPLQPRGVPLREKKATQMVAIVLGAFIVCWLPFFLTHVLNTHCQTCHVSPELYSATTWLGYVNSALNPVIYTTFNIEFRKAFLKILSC
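Cells expressing the human receptor were seeded at 1500 cells/well, incubated overnight at 37 degrees C in 5% CO2, then exposed to library compounds with dopamine controls for 90 minutes at 37 degrees C before luminescent detection.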
DRD3 agonist: qHTS of D3 Dopamine Receptor Agonist: qHTS. max activation, %. D(3) dopamine receptor (Homo sapiens), P35462. D3R DiscoveRx beta-arrestin cells, luminescence, 90 min. 410,000 compounds, 0.58% hits. AID 652048, 2013; in the data active = max activation above about 30%; note: 0% is about no effect
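Cells at 1500/well, incubated overnight, then treated with pinned compounds (dopamine as control) for 90 min at 37 degrees C. DiscoveRx reagent added for 30 - 60 minutes at room temperature; luminescence read.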
S2 tox: Viability Counterscreen for Primary qHTS for Inhibitors of ATXN expression. S2 cells (HEK-293 line with an ATXN2-luciferase reporter) viability, CellTiter-Fluor protease fluorescence, 24 h. 400,000 compounds, 0.49% hits. Potency, µM (doses to about 56.7 µM), hits mostly cytotoxic; note: potency is the fitted concentration of half-maximal effect; nearly all actives have a fitted effect of over 40% in size
IL-1B inflam inh: qHTS for Inhibitors of Inflammasome Signaling: IL-1-beta AlphaLISA Primary Screen; THP-1 LPS/ATP IL-1B secretion, AlphaLISA, 16 h; active compounds read low; activity change, % at 57.5 µM; 360,000 compounds, 4.7% hits; AID 743279, 2014; in the data active = activity change below about -50%; inconclusive = mostly about -30% to -49%; note: % is set by controls: 0 for no effect and ±100 for the full control effect
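Secreted IL-1B measured by AlphaLISA bead assay after 16 h compound exposure of THP-1 cells; compounds (final up to 57.5 uM) added 1 h before LPS (250 ng/mL) and ATP (1.25 mM) stimulation; lower signal means less secretion.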
a7 integrin act: qHTS for Activators of Integrin-Mediated Alleviation for Muscular Dystrophy | alpha7betagal myoblasts, beta-gal FDG fluorescence, 48 h | Potency, µM (top dose mostly 38.3 µM), for inactives: top-dose activation, hits mostly activators | 350,000 compounds, 0.064% hits;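 note: potency is the fitted concentration of half-maximal effect; 100% = response of the positive control SU9516; nearly all actives have a fitted effect of over 60% in size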
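alpha7betagal+/- myoblasts (passage 13, 250/well) treated 48 h at 37C with compounds at 1:260 dilution of DMSO stock. Lysed, then beta-galactosidase activity read as FDG fluorescence (ex 480/em 540) after 30 min, with pre-read for autofluorescence.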
ATXN2 expr inh: Primary qHTS for Inhibitors of ATXN expression. HEK-293 ATXN2-luciferase reporter, luminescence, 24 h. Potency, µM (highest dose often 57 µM), without a hit: top-dose activity change, negative = inhibition, hits mostly inhibitors. 360,000 compounds, 0.72% hits. AID 1745845, 2022; note: potency is the fitted concentration of half-maximal effect; % is set by controls: 0 for no effect and ±100 for the full control effect; nearly all actives have a fitted effect of over 55% in size
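ATXN2-luciferase reporter cells (luciferase flanked by upstream and downstream ATXN2 gene portions) were treated 24 h at 37 °C with compounds at up to 57 uM. SteadyGlo luminescence gave expression; GF-AFC fluorescence gave viability.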
Numbers without * were called inactive; i = inactive; ? = inconclusive; · = no result given; ! = a repeat was not active. This is a sample that favours compounds with a hit; in the whole collection about 7% have one here. Unless noted, calls come from the whole dose curve; as a rule, active = well fitted curve in the direction sought with a large enough effect; inconclusive = small, poorly fitted or top-dose-only effect, or another doubt; inactive = no such curve, though single readings can be large; an effect the other way counts as inactive or inconclusive.

SMILES	D3 antag	DRD3 agonist	S2 tox	IL-1B inflam inh	a7 integrin act	ATXN2 expr inh
O=C(Nc1ccc(NC(=O)c2ccc(Cl)c(S(=O)(=O)N3CCOCC3)c2)cc1)c1ccccc1	-4.6	3.9	i	6.6	0.2%	4.0%
COc1ccc(-c2c(C)nn3c(NC4CCCC4)cc(C)nc23)cc1OC	27.7	6.1	?	-3.7	-22.0%	·
Cc1cc(O)c(C(C)C)cc1C1(c2cc(C(C)C)c(O)cc2C)OC(=O)c2ccccc21	108.4	61.4*	·	-99.1*	-19.1%	?
Cc1ccc(NC(=O)c2ccc(NCCCN3CCOCC3)c([N+](=O)[O-])c2)cc1Cl	-50.7*	-14.5	i	-66.6*	-35.9%	-28.0%
Cc1csc2nc(CNS(=O)(=O)c3ccc4c(c3)CCCC4)cn12	3.6	12.3	i	18.6	3.8%	6.5%
CCOc1cccc(-c2nnc(SCC(=O)Nc3cc(C)ccc3OC)n2N)c1	-10.1	-0.6	i	4.8	-11.0%	1.8%
Brc1cc2c(cc1Cn1c(-c3cncs3)nc3ccccc31)OCO2	-8.9	10.0	i	-16.1	-24.5%	-3.4%
[O-]/C(=C(\C(=S)Nc1ccc(SC(F)F)cc1)[n+]1ccccc1)c1ccc(Cl)cc1Cl	-25.5	-0.3	?	-68.9*	23.0%	-35.8%
CCCCCC(=O)N(O)C1CC(=O)N(c2ccccc2)C1=O (stereo not drawn)	-85.9*	-3.6	i	-26.0	-10.3%	-10.6%
O=C(OCC(=O)N1CCCc2ccccc21)c1cccc(C(F)(F)F)c1	-13.6	-15.9	i	7.6	7.1%	-8.6%
O=C1NC(=NCc2ccccc2)S/C1=C/c1ccc(O)cc1	-5.5	-24.6	?	-75.9*	1.3%	?
CCCCNc1c(-c2cccc(-c3ccc(OC)cc3)c2)nc2ccc(C)cn12	0.0	-3.8	?	-99.6*	-42.5%	?
CN1CC(=O)N(CC(=O)Nc2ccc(OC(F)(F)F)cc2)c2ccccc2C1=O	·	6.9	i	·	·	6.0%
COc1cc(NC(=S)Nc2ccc(N(C)C(C)=O)cc2)cc(OC)c1	-23.9	-10.0	i	-11.2	33.7%	-19.2%
O=C1CSC(=NC2CCCCC2)N1	-5.9	1.1	i	-95.6*	-27.9%	-0.9%
C=C(C)C1CCC(C)=C1COC(=O)Nc1ccccc1 (stereo not drawn)	9.3	2.4	?	-61.6*	-16.8%	3.9%
Cc1ccc(C(=O)c2cc([N+](=O)[O-])ccc2N2CCCCC2)cc1	-65.4*	-8.1	i	6.9	-31.7%	-3.1%
Cc1[nH]c2ccccc2c1SCC(=O)N1CCC(C)CC1	16.3	2.8	i	-27.6	3.7%	·
Oc1ccc(-c2cnc(-c3ccc(O)cc3)nc2)cc1	-8.1	-16.3	?	-19.2	7.0%	?
Cc1ccc(S(=O)(=O)NNC(=O)C(=O)NNS(=O)(=O)c2ccc(C)cc2)cc1	2.4	22.0	i	11.5	6.4%	3.8%
O=C(Cn1nc(-c2ccccc2)ccc1=O)NCCN1CCN(c2cccc(Cl)c2)CC1	-60.2*	-30.8	i	-16.7	-6.8%	-20.8%
CC1=CC(C)[C@H](/C=N/n2c(=O)[nH]c3c([nH]c4ccc(Br)cc43)c2=O)C(C)C1 (stereo partly drawn)	-66.5*	3.5	?	-9.5	0.0%	?
CCCCN(CC)CCCNC(=O)c1cc2c(=O)n(C)c3ccccc3c2n1C	-20.8	-12.4	?	-73.0*	-20.1%	?
O=C(C1CCN(S(=O)(=O)c2cccc3nsnc23)CC1)N1CCc2ccccc2C1	-6.2	0.5	i	-62.9*	-8.7%	-3.0%
COc1ccc(C2CC(c3cccc(Br)c3)=NN2c2ccc(S(N)(=O)=O)cc2)cc1 (stereo not drawn)	11.3	-13.9	·	0.0	-37.5%	?
SMILES	D3 antag	DRD3 agonist	S2 tox	IL-1B inflam inh	a7 integrin act	ATXN2 expr inh
Cc1cc(C(=O)COc2ccccc2C(N)=O)c(C)n1CC1CCCO1 (stereo not drawn)	9.6	-6.0	i	-2.1	-41.3%	-3.8%
Cc1ccnc(NC(=O)c2ccc(OCC3CCCO3)cc2)c1 (stereo not drawn)	-7.4	-1.6	i	-16.7	12.6%	5.62µM*
Cn1ncc2c(O/N=C(\N)c3ccc(C(F)(F)F)cc3)ncnc21	-1.0	3.9	?	-70.5*	-8.9%	·
CCN1CCCC1CN(Cc1cc2cc(OC)ccc2[nH]c1=O)C(=O)NCc1ccccc1 (stereo not drawn)	0.0	-7.5	?	-6.0	-2.3%	-13.5%
CN1C(=O)/C(=C/c2cccc(Cl)c2)Sc2ccc(C(=O)NCc3cccnc3)cc21	3.5	-4.7	i	-20.0	-8.0%	·
CCc1nc(N2CCOCC2)c(C#N)c2c1CCCC2	9.5	0.8	i	-12.8	-14.2%	6.5%
S=C(NCCc1ccc(Cl)cc1)NC1CCCCC1	?	-3.6	?	-94.1*	-23.1%	27.0%
CC(=O)c1cc(C(C)=O)c(C)nc1C	7.4	1.7	?	36.1	7.5%	-25.2%
CCOc1ccc2oc(C(=O)N3CC(C)OC(C)C3)c(C)c2c1 (stereo not drawn)	-2.8	-5.6	i	28.6	-6.9%	2.0%
COc1ccc(NC(C)C(=O)Nc2ccc(C(C)(C)C)cc2)cc1Cl (stereo not drawn)	-3.7	-1.7	i	-53.7*	-46.0%	-5.7%
COc1cc(O)cc(/C=C/c2ccccc2)c1	6.4	69.7*	i	-25.4	7.6%	53.1%
NS(=O)(=O)c1ccc(NCc2cc(Cl)ccc2OCc2ccccc2F)cc1	-6.8	-42.5	?	-74.4*	-4.2%	?
COc1cc(S(=O)(=O)N2CCN(Cc3ccc4c(c3)OCO4)CC2)c(C)cc1C	-6.4	-6.1	i	-20.4	-32.3%	-24.9%
NS(=O)(=O)c1ccc(NC(=O)c2c(F)cccc2Cl)cc1	6.3	1.9	i	37.4	?	-31.9%
COCCN1C(=O)C(=O)/C(=C(/O)c2ccc(S(=O)(=O)N3CCOCC3)cc2)C1c1cccc(O)c1 (stereo not drawn)	-1.8	2.0	i	3.6	0.0%	4.3%

Source: PubChem BioAssay (National Center for Advancing Translational Sciences (NCATS))
